# Laboratory results: PubChem BioAssay AID463173 (ICCB-Longwood Screening Facility, Harvard Medical School, 2010)
# In all, about 52,000 compounds went through this assay and about 4,300 (8.3%) were called active. No stated cut-off is given here; in the data, active means survival mostly below about 52% (no sharp cut-off); inactive means mostly above about 56%. Only a selection was taken, and actives are over-represented in it overall.
# System: DeltatarO mutant
# Assay: growth inhibition of S. aureus wild type versus tarO mutant, primary screen, teichoic acid synthesis inhibitors, RN4220, OD600 (AID 463173)
# Details: OD600, 18 h, hits give low values, screened at 18.75 µg/mL (by protocol)
row,SMILES,survival
1,CC1(C)Cc2[nH]c(=S)c(C#N)cc2CO1,88% (inactive)
2,CCOc1cccc(C2c3c(-c4cc(C)ccc4O)n[nH]c3C(=O)N2Cc2ccco2)c1 (centres undefined),8% (active)
3,CCCCCSc1nnc(-c2ccc(Br)cc2)o1,-1% (active)
4,O=C(Nc1nc2n(n1)C(c1ccc(F)cc1)C=C(c1ccccc1)N2)c1cccc([N+](=O)[O-])c1 (centres undefined),99% (inactive)
5,Cc1ccccc1NC(=O)c1c(NC(=O)Cc2ccccc2)sc2c1CCC2,29% (active)
6,Cc1ccc(C)c2sc(NC(=O)c3ccc(S(=O)(=O)N4CCCC4)cc3)nc12,25% (active)
7,COC(=O)c1ccc(Cl)cc1NC(=O)N1CC2CCCN2c2ccccc21 (centres undefined),71% (inactive)
8,CC1CC(C)CN(C(=O)Cn2cnc3c2c(=O)n(C)c(=O)n3C)C1 (centres undefined),107% (inactive)
9,CSc1oc(-c2cccs2)nc1S(=O)(=O)c1ccc(Br)cc1,56% (inactive)
10,O=C(c1ccc2c(c1)N(Cc1ccccc1F)C(=O)c1ccccc1S2(=O)=O)N1CCC(Cc2ccccc2)CC1,71% (inactive)
11,CCOc1ccc(-n2c(SCC(=O)c3ccccc3)nc3c([nH]c4ccccc43)c2=O)cc1,131% (inactive)
12,CCOC(=O)c1ccc(NC(=O)CSc2c3c(nc4cc(Cl)ccc24)CCCC3)cc1,68% (inactive)
13,CCOc1ccc(OCC(=O)Nc2c(C(=O)Nc3ccc(C)cc3)oc3ccccc23)cc1,73% (inactive)
14,Oc1ccc(Nc2nc(-c3ccc(Cl)cc3)nc3ccccc23)cc1,3% (active)
15,COc1ccc(CNC(=O)CCc2nc(-c3ccc(OC)cc3)no2)cc1,96% (inactive)
16,Cc1cc(N2CCCCC2)nc2ccc(NC(=O)/C=C/c3ccccc3Cl)cc12,44% (active)
17,Cc1cc(C)cc(OCC(=O)Nc2c(C(=O)c3ccccc3)oc3ccccc23)c1,92% (inactive)
18,COc1ccc(Nc2c(-c3ccc(Cl)cc3)nc3cnccn23)cc1OC,58% (inactive)
19,Cc1ccc(O)c(NC(=O)COCc2cc(-c3ccco3)on2)c1,95% (inactive)
20,CCOc1ccc(N(C)C(CNS(=O)(=O)c2ccccc2)c2ccccc2)cc1 (centres undefined),87% (inactive)

row,SMILES,survival
1,Cc1cc(C)c(C#N)c(SCc2cccnc2)n1,53% (inactive)
2,c1ccc2[nH]c(CN3CCCCC3)nc2c1,59% (inactive)
3,Cc1ccc(Cl)cc1NC(=O)COC(=O)CC(C)(C)CC1=NS(=O)(=O)c2ccccc2N1,84% (inactive)
4,Cn1c(NCc2ccccc2F)nc2ccccc21,93% (inactive)
5,CCCCN1C(=O)C(O)(CC(=O)c2ccc(CC)cc2)c2cc(Br)ccc21 (centres undefined),32% (active)
6,COc1cc(Cl)c(S(=O)(=O)N2CCN(c3c(C)cccc3C)CC2)cc1Cl,69% (inactive)
7,O=C(COc1ccc(F)cc1)NCCc1nc2ccccc2[nH]1,57% (active)
8,O=C(CC1(O)C(=O)N(CCc2ccccc2)c2ccc(Br)cc21)c1ccccc1O (centres undefined),40% (active)
9,COc1ccc(NC(=O)c2c(NCc3sccc3C)sc3c2CCCCC3)c(OC)c1,85% (inactive)
10,O=C(NCc1ccccc1Cl)c1ccc(CSCc2cccc(F)c2)o1,17% (active)
11,CCCCNC(=O)c1cc2c(=O)n3cccc(C)c3nc2s1,150% (inactive)
12,O=C(CN1C(=O)COc2ccc(S(=O)(=O)N3CCOCC3)cc21)N1CCN(c2ccc(F)cc2)CC1,99% (inactive)
13,CCOC(=O)c1c(C)sc(-c2c(-c3cccc(Cl)c3)[nH]c3c2c(=O)n(C)c(=O)n3C)c1O,113% (inactive)
14,COc1ccc(C(=O)N2CCC(c3ccncc3)CC2)cc1OC,-5% (active)
15,CCN(CC)S(=O)(=O)c1ccc2c(c1)N(CC(=O)NCCCN1CCN(c3cc(Cl)ccc3C)CC1)C(=O)CO2,53% (inactive)
16,COc1ccc(CNC(=O)Cc2c(C)c3cc4c(C)coc4c(C)c3oc2=O)cc1OC,67% (inactive)
17,Cc1ccc(N2CC(c3nnc(Cc4ccc(F)cc4)o3)CC2=O)cc1 (centres undefined),24% (active)
18,CCOC(=O)c1cc2c(=O)n3ccccc3nc2n(C)c1=NC(=O)c1c(-c2ccccc2Cl)noc1C,141% (inactive)
19,COc1ccccc1CNC(=O)c1ccc(CSc2nc3ccncc3n2Cc2ccccc2C)cc1,74% (inactive)
20,CCN1CCN(c2ncc3c(n2)CCN(Cc2cc(F)cc(F)c2)C3)CC1,90% (inactive)

row,SMILES,survival
1,CCN(CCCNC(=O)CN1N=C(c2ccccc2)CCC1=O)c1cccc(C)c1,124% (inactive)
2,CCOc1ccc(OCC)c(NC(=O)CN(c2ccc(C)cc2)S(=O)(=O)c2c(C)n[nH]c2C)c1,32% (active)
3,COc1cc(NC(=O)c2cc(Cl)c(OC)c(Cl)c2)ccc1NC(=O)c1cc2ccccc2o1,82% (inactive)
4,Cc1ccc(NS(=O)(=O)c2c(C)nc3sccn3c2=O)c(Cl)c1,132% (inactive)
5,CCOc1ccc(S(=O)(=O)N2CCN(Cc3nc4ccc(C)cc4o3)CC2)cc1,73% (inactive)
6,COc1cc(OC)c(NC(=O)c2ccc(-n3cnc4cccnc43)cc2)cc1Cl,52% (active)
7,COc1cccc(-c2cn3c(n2)sc2cc(C(=O)NCc4ccccc4F)ccc23)c1,60% (inactive)
8,Cc1cccc(-n2cc(-c3ccccc3)c3c(N4CCC(C)CC4)ncnc32)c1,90% (inactive)
9,CCOC(=O)COc1ccc(CC)cc1C(=O)c1ccn2nc(-c3ccc(Cl)cc3)cc2n1,74% (inactive)
10,O=C(CSc1nnc(-c2ccc(Cl)cc2)o1)N1CCc2ccccc21,96% (inactive)
11,CCOc1ccc(-c2cn3c(n2)sc2cc(C(=O)NCCCc4ccccc4)ccc23)cc1,72% (inactive)
12,Cc1ccc(Cl)cc1N1CCN(c2nc3ccccc3c3nc(-c4cccnc4)nn23)CC1,114% (inactive)
13,O=C(CCS(=O)(=O)c1cccc2nonc12)Nc1ccc(F)cc1F,124% (inactive)
14,CCn1cc(S(=O)(=O)c2cc(C)cc(C)c2)c(=O)c2cc(F)c(N3CCCCC3)cc21,86% (inactive)
15,O=C(CN(c1ccc(Cl)c(C(F)(F)F)c1)S(=O)(=O)c1ccccc1)Nc1cccnc1,47% (active)
16,Oc1ccc(N=Cc2ccccc2O)cc1,109% (inactive)
17,NC(=O)N/N=C/c1ccc(-c2ccc(Cl)cc2)o1,87% (inactive)
18,COc1ccc(-c2cc(C(=O)NCCc3ccc(Cl)cc3)[nH]n2)cc1,72% (inactive)
19,COc1ccc(-c2nc(CS(=O)(=O)CC(=O)NCCc3ccc(C)cc3)c(C)o2)cc1,85% (inactive)
